Laboratory results as given in ChEMBL document CHEMBL1961873, “Compounds: GSK PKIS; Assays: Nanosyn kinase panel” (2012).

Legend:
[1] = molecular target: T1, Inhibitor of nuclear factor kappa-B kinase subunit epsilon (Homo sapiens) (UniProt Q14164); conditions: at 1 µM;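 also: reported values are averaged percent inhibition figures against human IKKε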
T1 sequence (whole entry): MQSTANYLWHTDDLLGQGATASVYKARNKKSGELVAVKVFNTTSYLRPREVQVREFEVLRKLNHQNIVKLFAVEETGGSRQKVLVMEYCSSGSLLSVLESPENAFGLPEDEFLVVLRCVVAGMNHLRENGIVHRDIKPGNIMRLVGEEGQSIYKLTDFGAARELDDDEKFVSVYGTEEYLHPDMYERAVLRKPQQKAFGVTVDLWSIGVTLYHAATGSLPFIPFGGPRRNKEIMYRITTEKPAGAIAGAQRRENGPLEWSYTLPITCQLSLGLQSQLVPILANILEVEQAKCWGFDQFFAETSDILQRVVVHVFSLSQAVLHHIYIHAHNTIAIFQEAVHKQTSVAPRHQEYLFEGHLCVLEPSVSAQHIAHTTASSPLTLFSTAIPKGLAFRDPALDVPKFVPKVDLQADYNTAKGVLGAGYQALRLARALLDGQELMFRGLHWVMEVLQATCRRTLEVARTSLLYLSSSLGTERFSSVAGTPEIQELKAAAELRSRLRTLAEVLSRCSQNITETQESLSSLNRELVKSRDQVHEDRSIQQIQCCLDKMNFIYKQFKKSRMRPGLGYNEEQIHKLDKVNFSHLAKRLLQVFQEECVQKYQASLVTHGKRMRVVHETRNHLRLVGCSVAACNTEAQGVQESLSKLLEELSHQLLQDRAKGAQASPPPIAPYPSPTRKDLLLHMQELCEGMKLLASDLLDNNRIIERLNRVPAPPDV

[2] = molecular target: T2, Serine/threonine-protein kinase Nek1 (Homo sapiens) (UniProt Q96PY6); conditions: at 0.1 µM
T2 sequence (whole entry): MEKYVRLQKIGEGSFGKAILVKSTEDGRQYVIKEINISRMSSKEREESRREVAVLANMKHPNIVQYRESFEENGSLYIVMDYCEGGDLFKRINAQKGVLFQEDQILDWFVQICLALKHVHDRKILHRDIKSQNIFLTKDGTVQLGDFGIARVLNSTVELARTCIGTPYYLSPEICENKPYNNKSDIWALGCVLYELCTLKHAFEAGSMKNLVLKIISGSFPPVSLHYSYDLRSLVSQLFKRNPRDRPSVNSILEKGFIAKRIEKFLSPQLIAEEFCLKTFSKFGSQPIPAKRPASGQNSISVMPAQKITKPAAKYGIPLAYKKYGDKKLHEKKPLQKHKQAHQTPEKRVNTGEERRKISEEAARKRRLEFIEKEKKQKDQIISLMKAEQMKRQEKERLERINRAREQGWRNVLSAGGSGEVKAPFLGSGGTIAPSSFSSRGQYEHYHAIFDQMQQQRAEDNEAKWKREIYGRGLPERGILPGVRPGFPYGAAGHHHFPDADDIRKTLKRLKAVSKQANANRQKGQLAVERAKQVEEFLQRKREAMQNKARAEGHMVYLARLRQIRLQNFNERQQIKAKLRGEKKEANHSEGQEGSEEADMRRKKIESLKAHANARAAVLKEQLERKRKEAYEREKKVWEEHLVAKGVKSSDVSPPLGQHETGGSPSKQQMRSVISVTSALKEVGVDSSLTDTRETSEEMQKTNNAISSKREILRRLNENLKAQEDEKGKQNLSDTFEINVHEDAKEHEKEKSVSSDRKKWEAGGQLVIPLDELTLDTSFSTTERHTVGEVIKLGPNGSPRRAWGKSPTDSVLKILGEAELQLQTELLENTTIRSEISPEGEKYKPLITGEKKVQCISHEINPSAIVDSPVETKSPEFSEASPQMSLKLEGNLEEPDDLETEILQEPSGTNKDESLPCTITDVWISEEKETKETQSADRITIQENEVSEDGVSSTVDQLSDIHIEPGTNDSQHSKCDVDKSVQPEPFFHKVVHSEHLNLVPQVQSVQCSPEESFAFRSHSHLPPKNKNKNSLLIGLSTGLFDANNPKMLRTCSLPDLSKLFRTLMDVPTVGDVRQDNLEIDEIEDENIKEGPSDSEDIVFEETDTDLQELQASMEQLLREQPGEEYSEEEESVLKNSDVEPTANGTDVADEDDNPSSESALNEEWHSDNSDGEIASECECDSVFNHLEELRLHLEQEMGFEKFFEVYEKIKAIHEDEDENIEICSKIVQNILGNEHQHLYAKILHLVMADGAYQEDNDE

[3] = molecular target: T2, Serine/threonine-protein kinase Nek1 (Homo sapiens); conditions: at 1 µM
[4] = molecular target: T3, Serine/threonine-protein kinase Nek2 (Homo sapiens) (UniProt P51955); conditions: at 0.1 µM
T3 sequence (whole entry): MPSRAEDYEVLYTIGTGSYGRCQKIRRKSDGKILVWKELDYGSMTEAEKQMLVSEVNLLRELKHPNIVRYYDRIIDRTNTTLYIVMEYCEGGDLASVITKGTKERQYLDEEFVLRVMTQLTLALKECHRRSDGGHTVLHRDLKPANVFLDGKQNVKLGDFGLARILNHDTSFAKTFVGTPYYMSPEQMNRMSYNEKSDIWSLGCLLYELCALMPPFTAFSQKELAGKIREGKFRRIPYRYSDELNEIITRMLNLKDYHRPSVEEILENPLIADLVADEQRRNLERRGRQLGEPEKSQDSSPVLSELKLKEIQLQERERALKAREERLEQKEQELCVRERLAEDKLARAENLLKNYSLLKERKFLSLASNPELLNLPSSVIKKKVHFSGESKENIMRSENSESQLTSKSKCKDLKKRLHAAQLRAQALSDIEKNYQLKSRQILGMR

[5] = molecular target: T3, Serine/threonine-protein kinase Nek2 (Homo sapiens); conditions: at 1 µM
[6] = molecular target: Serine/threonine-protein kinase Nek6 (Homo sapiens) (UniProt Q9HC98); conditions: at 0.1 µM
Sequence of Serine/threonine-protein kinase Nek6 (Homo sapiens) (Q9HC98 whole entry): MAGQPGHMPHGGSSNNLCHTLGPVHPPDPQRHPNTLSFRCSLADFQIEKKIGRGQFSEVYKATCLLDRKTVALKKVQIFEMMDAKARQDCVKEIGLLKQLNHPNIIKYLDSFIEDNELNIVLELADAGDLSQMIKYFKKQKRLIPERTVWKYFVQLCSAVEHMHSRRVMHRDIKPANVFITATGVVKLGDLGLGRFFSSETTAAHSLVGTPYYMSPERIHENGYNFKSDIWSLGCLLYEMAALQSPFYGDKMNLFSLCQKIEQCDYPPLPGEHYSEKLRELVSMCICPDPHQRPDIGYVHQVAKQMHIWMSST

[7] = molecular target: Serine/threonine-protein kinase Nek6 (Homo sapiens) (UniProt Q9HC98); conditions: at 1 µM
[8] = molecular target: Serine/threonine-protein kinase Nek7 (Homo sapiens) (UniProt Q8TDX7); conditions: at 0.1 µM
Sequence of Serine/threonine-protein kinase Nek7 (Homo sapiens) (Q8TDX7 whole entry, looked up): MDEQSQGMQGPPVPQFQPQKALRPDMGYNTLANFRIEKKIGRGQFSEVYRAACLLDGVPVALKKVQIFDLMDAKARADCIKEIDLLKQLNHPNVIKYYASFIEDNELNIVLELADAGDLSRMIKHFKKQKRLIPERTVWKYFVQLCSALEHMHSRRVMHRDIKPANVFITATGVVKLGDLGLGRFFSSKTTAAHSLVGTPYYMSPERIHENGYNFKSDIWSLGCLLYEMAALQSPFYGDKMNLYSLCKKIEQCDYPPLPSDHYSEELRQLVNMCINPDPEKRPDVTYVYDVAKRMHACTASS

[9] = molecular target: Serine/threonine-protein kinase Nek7 (Homo sapiens) (UniProt Q8TDX7); conditions: at 1 µM
[10] = molecular target: T4, Serine/threonine-protein kinase Nek9 (Homo sapiens) (UniProt Q8TD19); conditions: at 0.1 µM;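 also: reported value is the mean percent inhibition of NEK9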
T4 sequence (whole entry): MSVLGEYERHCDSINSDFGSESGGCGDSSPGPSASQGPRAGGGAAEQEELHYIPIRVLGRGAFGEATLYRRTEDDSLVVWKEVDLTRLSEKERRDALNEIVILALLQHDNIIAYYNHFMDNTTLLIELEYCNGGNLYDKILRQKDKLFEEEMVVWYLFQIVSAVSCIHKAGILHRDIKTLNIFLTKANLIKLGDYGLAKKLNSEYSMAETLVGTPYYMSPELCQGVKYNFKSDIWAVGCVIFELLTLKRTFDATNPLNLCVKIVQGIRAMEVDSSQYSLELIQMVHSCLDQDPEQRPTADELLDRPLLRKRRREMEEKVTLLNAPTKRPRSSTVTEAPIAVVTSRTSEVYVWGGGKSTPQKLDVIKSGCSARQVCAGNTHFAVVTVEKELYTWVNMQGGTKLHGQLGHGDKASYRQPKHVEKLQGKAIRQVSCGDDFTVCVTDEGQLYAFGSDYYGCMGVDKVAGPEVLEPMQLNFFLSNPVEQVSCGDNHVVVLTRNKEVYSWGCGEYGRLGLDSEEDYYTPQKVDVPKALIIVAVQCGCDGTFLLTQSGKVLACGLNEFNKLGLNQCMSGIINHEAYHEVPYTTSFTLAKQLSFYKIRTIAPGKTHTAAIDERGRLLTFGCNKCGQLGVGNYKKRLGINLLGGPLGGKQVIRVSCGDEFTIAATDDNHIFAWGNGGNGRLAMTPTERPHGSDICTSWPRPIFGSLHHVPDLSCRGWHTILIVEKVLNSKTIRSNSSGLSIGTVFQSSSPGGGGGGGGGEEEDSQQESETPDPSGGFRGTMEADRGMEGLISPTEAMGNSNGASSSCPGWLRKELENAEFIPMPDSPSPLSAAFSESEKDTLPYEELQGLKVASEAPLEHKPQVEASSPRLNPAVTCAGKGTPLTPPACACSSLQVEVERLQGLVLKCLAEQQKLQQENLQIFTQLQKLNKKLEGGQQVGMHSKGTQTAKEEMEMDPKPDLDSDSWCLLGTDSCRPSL

COc1cc(/C=N/Nc2ncnc3c2cnn3C(C)C)ccc1O
inhibition [1]: 1.92%
inhibition [2]: 2.42%
inhibition [3]: 10.4%
inhibition [4]: 2.62%
inhibition [5]: 6.4%
inhibition [6]: 2.57%
inhibition [7]: 1.52%
inhibition [8]: 5.39%
inhibition [9]: 2.72%
inhibition [10]: -0.27%

NS(=O)(=O)c1cccc(-c2cc3ccncc3cc2OCc2ccccc2)c1
inhibition [1]: 5.04%
inhibition [2]: 2.64%
inhibition [3]: 2.55%
inhibition [4]: 5.53%
inhibition [5]: 6.81%
inhibition [6]: 0.87%
inhibition [7]: -0.35%
inhibition [8]: 5.92%
inhibition [9]: 3.78%
inhibition [10]: 2.36%

NS(=O)(=O)c1ccc(-c2cc3ccncc3cc2OCc2ccccc2)cc1
inhibition [1]: 2.21%
inhibition [2]: 2.31%
inhibition [3]: 2.44%
inhibition [4]: 3.99%
inhibition [5]: 3.04%
inhibition [6]: 3.18%
inhibition [7]: 3.3%
inhibition [8]: 5.28%
inhibition [9]: 4.88%
inhibition [10]: 9.27%

COC(=O)Nc1nc2cc(Oc3ccc(NC(=O)Nc4cccc(Br)c4)cc3)ccc2[nH]1
inhibition [1]: 5.38%
inhibition [2]: 2.6%
inhibition [3]: 2.19%
inhibition [4]: 3.46%
inhibition [5]: 2.81%
inhibition [6]: 3.89%
inhibition [7]: 3.38%
inhibition [8]: 3.11%
inhibition [9]: 2.69%
inhibition [10]: 7.82%

Cc1cc(-c2ccccn2)cc(C)c1/C=C/c1cncc(-c2nn[nH]n2)c1
inhibition [1]: 5.98%
inhibition [2]: 1.6%
inhibition [3]: 2.75%
inhibition [4]: 5.75%
inhibition [5]: 4.38%
inhibition [6]: 0.78%
inhibition [7]: 3.18%
inhibition [8]: 2.68%
inhibition [9]: 7.82%
inhibition [10]: 5.24%

NS(=O)(=O)c1ccc(NC=C2C(=O)Nc3ccc4ncsc4c32)cc1
inhibition [1]: 65.4%
inhibition [2]: 3.02%
inhibition [3]: 6.96%
inhibition [4]: 5.94%
inhibition [5]: 8.12%
inhibition [6]: 1.57%
inhibition [7]: 7.78%
inhibition [8]: 7.6%
inhibition [9]: 13.9%
inhibition [10]: 9.07%

Nc1nccc(-c2c(-c3ccc(F)cc3)nn3cc(C(F)(F)F)ccc23)n1
inhibition [1]: 0.39%
inhibition [2]: -0.26%
inhibition [3]: -0.62%
inhibition [4]: 0%
inhibition [5]: 1.3%
inhibition [6]: 0.29%
inhibition [7]: -2.61%
inhibition [8]: -1.44%
inhibition [9]: 0.7%
inhibition [10]: 0.57%

O=S(=O)(CCOCc1ccc(-c2ccc3ncnc(Nc4ccc(OCc5cccc(F)c5)c(Cl)c4)c3c2)o1)c1ccccc1
inhibition [1]: 0.73%
inhibition [2]: 1.11%
inhibition [3]: 1.59%
inhibition [4]: 3.36%
inhibition [5]: 2.18%
inhibition [6]: 0.77%
inhibition [7]: 0.7%
inhibition [8]: 1.66%
inhibition [9]: 5.83%
inhibition [10]: 5%

Cc1ccc2c(c1)/C(=N/Nc1ccc(S(N)(=O)=O)cc1)C(=O)N2
inhibition [1]: -2.89%
inhibition [2]: -0.29%
inhibition [3]: 1.65%
inhibition [4]: 0.94%
inhibition [5]: 0.07%
inhibition [6]: -2.33%
inhibition [7]: -1.82%
inhibition [8]: 2.58%
inhibition [9]: 2.3%
inhibition [10]: 2%
